Here are results for 13 molecules from PubChem BioAssay (NCI).

About 83,000 compounds went through this panel and 20% of them were active in at least one assay; those are over-represented in the sample as a whole.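 Negative percent growth values reflect cell death: -40 means 40% of the cells present at the start died, and -100 means all died.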 Calls of active or inactive are those of the source. How the source made its calls: active means growth percent below 10; inactive means the rest.

This assay deals with SK-MEL-28 melanoma. Kind of assay: NCI-60 one-dose screen, 48 h (100 = growth as untreated, 0 = no growth, -100 = all killed). To be noted: 10 µM.
Turning to `S=C1SCC(c2ccccc2)S1` (stereo not drawn), the growth was 103% (inactive).
Then `Nc1ncnc2[nH]c(=O)[nH]c12`, with 107% (inactive).
As to `Cc1ccc(S(=O)(=O)Oc2ccc3c4c(c(=O)oc3c2)CCCCC4)cc1`, the growth is 79.5% (inactive).
In the case of `CCN(CC)CCSCCN(CC)CC`, the growth is 103% (inactive).
The same measure for `O=C(Nc1ccccc1)Nc1cccc(-n2cc(-c3ccncc3)c(-c3ccc(O)c(Cl)c3)n2)c1`: 43.6% (inactive); for `O=C(Nc1cccc(-n2cc(-c3ccncc3)c(-c3ccc(O)c(Cl)c3)n2)c1)c1cccc(C(F)(F)F)c1`: 43.9% (inactive).
On to `O=C(CC(NC(=O)OCc1ccccc1)C(=O)OCc1ccccc1)OCc1ccccc1` (stereo not drawn), for which the growth is 108% (inactive).
The same measure for `COc1ccc(Oc2nc(NC3CCCC3)nc(Sc3ccc(OC)cc3)n2)cc1`: 86% (inactive).
Then `COc1ccc(-c2nn(-c3cccc(NC(=O)c4ccc(N5CCOCC5)c(C(F)(F)F)c4)c3)cc2-c2ccncc2)cc1Cl`, with 72.3% (inactive).
Consider `COc1ccc(-c2nn(-c3cccc(NC(=O)Nc4ccccc4)c3)cc2-c2ccncc2)cc1Cl`, for which the growth was 11.3% (inactive).
Consider `CCCCCCCCCCCCCCCC(=O)OC1[C@@H](OC(=O)CCCCCCCCCCCCCCC)[C@@H](C(=O)N[C@@H](CCCCN)C(=O)OC)O[C@H]1n1cnc2c(=O)[nH]c(NC(=O)C(C)C)nc21` (stereo partly drawn), for which the growth is 113% (inactive).
The same measure for `CCc1ccc2c(c1)N(CCO)C1=C(C(=O)OC1)C2c1cc(OC)c(OC)c(OC)c1` (stereo not drawn): 64.5% (inactive); for `O=S(=O)(NCCCNc1nccc(-c2c(-c3ccc(F)cc3)nc3sccn23)n1)c1ccc2ccccc2c1`: 72.6% (inactive).
